# Test results published in PubChem BioAssay (EPA / NIEHS).
# Inconclusive results are not listed. Active and inactive are the calls of the source. How the source made its calls, unless noted: active means hit-call score of the fitted dose curve at least 0.9, where 1 is the maximum; inactive means score below 0.9.
# How the values were obtained:
# [1] = CCTE_Shafer_MEA_acute_spike_number: CCTE's Neural Acute Assay for Total Number of Spikes, Shafer Lab (AID 2284008)
# In short: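 Primary rat cortical neurons on 16-electrode MEA wells; on DIV 13 or 15, 40-min baseline then 40-min recording with compound (0.03-40 uM) at 37 C. Spikes detected at 8x rms noise; percent change versus baseline, DMSO as negative control.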
# [2] = CCTE_Shafer_MEA_acute_burst_number: CCTE's Neural Acute Assay for Single-Electrode Bursts, Shafer Lab (AID 2284013)
# In short: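 Rat cortical cultures, DIV 13/15; 40 min baseline, then 40 min with compound 0.03-40 uM, 37 C. Spikes: 300-5000 Hz band-pass, threshold 8x rms noise. Readout = % change in single-electrode bursts vs baseline, loss-of-signal fit.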
# [3] = CCTE_Shafer_MEA_acute_burst_duration_mean: CCTE's Neural Acute Assay for Mean Burst Duration, Shafer Lab (AID 2284014);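 further: hits are decreases in mean burst duration relative to DMSO controls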
# In short: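 Primary rat cortical neurons on 16-electrode MEA wells, treated on DIV 13 or 15 with compound (0.03-40 uM; ≥3 wells each). 40-min baseline and 40-min exposure recordings at 37 C; percent change in mean burst duration per well versus DMSO.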
# [4] = CCTE_Shafer_MEA_acute_per_burst_spike_number_mean: CCTE's Neural Acute Assay for Average Number of Spikes Per Burst, Shafer Lab (AID 2284015);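 further: hits are decreases in mean spikes per burst versus baseline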
# In short: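 Rat primary cortical neurons on 48-well MEAs (DIV 13 or 15) were treated with 0.03-40 uM compound at 37 C. Mean spikes per burst over 40 min were recorded before and after exposure and expressed as percent change from baseline, relative to DMSO.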
# [5] = CCTE_Shafer_MEA_acute_interburst_interval_mean: CCTE's Neural Acute Assay for Mean Interburst Interval, Shafer Lab (AID 2284016);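 further: percent change of mean interburst interval versus each well's own pre-dose baseline; curves fitted for decrease in interburst interval relative to DMSO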
# In short: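 Rat primary cortical neurons on 48-well MEAs at DIV 13 or 15 were exposed acutely to 0.03-40 uM. Spikes detected at 8x rms noise, 37 C. Mean interburst interval from 40 min recordings expressed as percent change from 40 min pre-treatment baseline.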
# [6] = CCTE_Shafer_MEA_acute_burst_percentage_mean: CCTE's Neural Acute Assay for Percentage of Spikes in a Burst, Shafer Lab (AID 2284017)
# In short: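 Primary rat cortical neurons on 48-well MEA plates, treated on DIV 13 or 15 at 0.03-40 uM. Spikes detected at 8x rms noise at 37C; percent change from 40-min baseline to 40-min post-dose recording, fitted versus DMSO.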
# [7] = CCTE_Shafer_MEA_acute_burst_percentage_std: CCTE's Neural Acute Assay for Standard Deviation of Burst Percentage, Shafer Lab (AID 2284018);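 further: fitted in the negative direction so actives lower burst percentage SD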
# In short: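 Primary rat cortical neurons on 16-electrode MEA wells were recorded 40 min at baseline (DIV 13 or 15), then 40 min after compound (0.03-40 uM), at 37 C. Well value is SD across electrodes of spikes-in-bursts/total spikes; endpoint is percent change, DMSO-referenced.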
# [8] = CCTE_Shafer_MEA_acute_per_network_burst_spike_number_mean: CCTE's Neural Acute Assay for Average Number of Spikes in a Network Burst, Shafer Lab (AID 2284019)
# In short: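 Primary rat cortical neurons on 16-electrode MEA wells, DIV 13 or 15, 37 C; 40-min baseline then 40-min recording with compound (0.03-40 uM). Spikes per network burst (total spikes/number of bursts) expressed as percent change from baseline, DMSO reference.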
# [9] = CCTE_Shafer_MEA_acute_per_network_burst_spike_number_std: CCTE's Neural Acute Assay for Standard Deviation of Number of Spikes in a Network Burst, Shafer Lab (AID 2284020);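 further: fitted for decrease in spike-number SD versus DMSO so actives lower it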
# In short: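 Primary rat cortical neurons on 48-well MEAs (16 electrodes/well) recorded at DIV 13 or 15: 40-min baseline, then 40 min with compound (0.03-40 uM), 37 C. Value is percent change in SD of spikes per network burst, relative to DMSO.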
# [10] = CCTE_Shafer_MEA_acute_per_network_burst_electrodes_number_mean: CCTE's Neural Acute Assay for Mean Number of Electrodes in a Network Burst, Shafer Lab (AID 2284021);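 further: curves fitted for decreases only so hits reduce electrodes per burst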
# In short: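 Rat primary cortical neurons on 16-electrode MEA wells were recorded 40 min at baseline on DIV 13 or 15, then 40 min after compound (0.03-40 uM), at 37 C. Value is percent change per well, fitted in loss direction versus DMSO.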
# [11] = CCTE_Shafer_MEA_acute_network_burst_percentage: CCTE's Neural Acute Assay for Percentage of Network Bursts, Shafer Lab (AID 2284022);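 further: curves fitted for loss so actives lower network burst percentage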
# In short: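 Primary rat cortical neurons on 16-electrode MEA wells, treated on DIV 13 or 15 with compound (0.03-40 uM); 40-min baseline and 40-min post-exposure recordings at 37 C. Value is percent change in spikes within network bursts versus baseline, DMSO negative control.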
# [12] = CCTE_Shafer_MEA_acute_cross_correlation_area: CCTE's Neural Acute Assay for Area of Cross Correlation, Shafer Lab (AID 2284024);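 further: area under pooled inter-electrode spike cross-correlation near zero lag as percent change from own baseline; curves fitted for loss of cross-correlation area so actives lower synchrony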
# In short: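 Primary rat cortical neurons on 48-well MEA plates (16 electrodes/well) were recorded 40 min at baseline on DIV 13 or 15, then 40 min with compound (0.03-40 uM) at 37 C; cross-correlation area expressed as percent change from baseline.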
# [13] = CCTE_Shafer_MEA_acute_cross_correlation_HWHM: CCTE's Neural Acute Assay for Cross Correlation at Half Width at Half Maximum, Shafer Lab (AID 2284026);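 further: spontaneous network firing of rat primary cortical neurons on multiwell microelectrode arrays; percent change per well from pre-dose baseline in spike cross-correlogram half width; hits are a decrease in cross-correlogram half width relative to DMSO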
# In short: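 Primary rat cortical neurons on 16-electrode MEA wells; 40-min baseline on DIV 13 or 15, then 40-min recording with compound (0.03-40 uM) at 37 C. HWHM of spike cross-correlogram expressed as percent change from baseline per well, DMSO reference.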
# [14] = CCTE_Shafer_MEA_acute_synchrony_index: CCTE's Neural Acute Assay for Synchrony, Shafer Lab (AID 2284027);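 further: fitted for loss of signal so actives lower synchrony relative to DMSO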
# In short: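 Readout is percent change in the unitless network synchrony index (0 low, 1 high) between a 40-min baseline and a 40-min recording in compound. Cultures were primary rat cortical neurons on MEAs, treated at 0.03-40 uM on DIV 13 or 15.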
# [15] = CCTE_Shafer_MEA_dev_firing_rate_mean: CCTE's Neural Network Formation Assay for Mean Firing Rate, Shafer Lab (AID 2284031)
# In short: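 Rat primary cortical neurons were seeded on multielectrode arrays and treated from plating through day 12, with redosing at each feed. Spontaneous spiking was recorded four times; mean firing rate AUC was fitted downward against DMSO.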
# [16] = CCTE_Shafer_MEA_dev_per_burst_spike_percent: CCTE's Neural Network Formation Assay for Percent of Spikes in a Burst, Shafer Lab (AID 2284032)
# In short: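 Rat primary cortical neurons on 16-electrode MEA wells, dosed from plating day 0 for 12 days with renewal on DIV 5 and 9; spikes-in-bursts percentage averaged over bursting electrodes, collapsed as AUC across days 5, 7, 9, 12; loss direction versus DMSO.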
# [17] = CCTE_Shafer_MEA_dev_active_electrodes_number: CCTE's Neural Network Formation Assay for Number of Active Electrodes, Shafer Lab (AID 2284040; active means hit-call score of the fitted dose curve at least 0.9, where 1 is the maximum)
# In short: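 Primary rat cortical neurons on 16-electrode MEA wells, exposed from day 0 through day 12 with compound renewed at DIV 5 and 9 feeds. Active electrodes (mean firing ≥5 spikes/min) counted at DIV 5, 7, 9, 12; trapezoidal AUC across days, loss-of-signal versus DMSO.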
# [18] = CCTE_Shafer_MEA_dev_burst_rate: CCTE's Neural Network Formation Assay for Burst Rate, Shafer Lab (AID 2284042)
# In short: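 Primary rat cortical neurons on PEI-coated 48-well MEA plates (laminin added with cells at plating) (16 electrodes/well), exposed from plating to day 12, dosing renewed at DIV 5 and 9. Burst rate averaged over active electrodes, recorded DIV 5, 7, 9, 12, summarized as AUC; loss versus DMSO.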
# [19] = CCTE_Shafer_MEA_dev_per_burst_interspike_interval: CCTE's Neural Network Formation Assay for Burst Interspike Interval, Shafer Lab (AID 2284044);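 further: mean spike spacing inside bursts as AUC over recordings on days 5 7 9 12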
# In short: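 Rat cortical primary cultures, 16 electrodes/well; compound from plating, renewed with full media change DIV 5 and 9. Spikes via adaptive detector; per-burst ISI well-mean over active bursting electrodes; AUC of DIV 5/7/9/12 recordings; loss-direction fit vs DMSO.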
# [20] = CCTE_Shafer_MEA_dev_burst_duration_mean: CCTE's Neural Network Formation Assay for Mean Burst Duration, Shafer Lab (AID 2284045)
# In short: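 Primary rat cortical neurons on PEI-coated 16-electrode MEA wells, exposed from plating through day 12 with compound renewed at DIV 5 and 9; spontaneous activity recorded days 5, 7, 9, 12. Well-mean burst duration collapsed as trapezoidal AUC, fitted for loss versus DMSO.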
# [21] = CCTE_Shafer_MEA_dev_interburst_interval_mean: CCTE's Neural Network Formation Assay for Mean Interburst Interval, Shafer Lab (AID 2284046);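 further: well-mean interburst interval of bursting electrodes as AUC over four recording days; curve fitted for decrease in interburst interval relative to DMSO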
# In short: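 Recordings on days 5, 7, 9 and 12 give well-mean interburst interval across actively bursting electrodes, summarized as area under the curve. Cultures: rat cortical neurons, continuous exposure from day 0, compound renewed at feeds; decrease analyzed versus DMSO.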
# [22] = CCTE_Shafer_MEA_dev_inter_network_spike_interval_mean: CCTE's Neural Network Formation Assay for Mean Inter-network Spike Interval, Shafer Lab (AID 2284047)
# In short: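 Primary rat cortical neurons on 16-electrode MEA wells, exposed from plating day 0 through DIV 12, compound renewed at DIV 5 and 9 media changes. Mean interval between network-spike peaks recorded DIV 5, 7, 9, 12; collapsed as trapezoidal AUC, fitted downward versus DMSO.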
# [23] = CCTE_Shafer_MEA_dev_network_spike_peak: CCTE's Neural Network Formation Assay for Mean Number of Electrodes in Network Spike, Shafer Lab (AID 2284049)
# In short: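 Continuous 12-day exposure of rat cortical cultures, starting at plating, on MEA plates. Endpoint: electrodes participating in network-spike peaks, AUC across DIV 5–12, DMSO as negative control.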
# [24] = CCTE_Shafer_MEA_dev_spike_duration_mean: CCTE's Neural Network Formation Assay for Mean Spike Duration, Shafer Lab (AID 2284051);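 further: mean network spike duration pooled as area under curve over DIV 5 to 12 recordings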
# In short: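 Primary rat cortical neurons on 16-electrode MEA wells (PEI-coated, laminin in plating drop), exposed from plating through DIV 12 with compound renewed at DIV 5 and 9. Mean network-spike duration recorded DIV 5, 7, 9, 12; trapezoidal AUC across days, DMSO baseline.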
# [25] = CCTE_Shafer_MEA_dev_network_spike_duration_std: CCTE's Neural Network Formation Assay for Standard Deviation of Network Spike Duration, Shafer Lab (AID 2284052);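 further: area under curve of spike duration SD across recording days 5 to 12; hits are decreases in network spike duration SD versus DMSO vehicle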
# In short: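 Primary rat cortical neurons on PEI-coated 16-electrode MEA wells, exposed from plating day 0 through day 12 with compound renewed at DIV 5 and 9. Network spike duration SD recorded on days 5, 7, 9, 12, collapsed as trapezoidal AUC; loss-of-signal fit versus DMSO.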
compound,measurement,setting,value
CP(=O)(O)CCC(N)C(=O)O (stereo not given),outcome,[1],inactive
same,outcome,[2],inactive
same,AC50,[3],35 µM (active)
same,AC50,[4],50 µM (active)
same,outcome,[5],inactive
same,outcome,[6],inactive
same,outcome,[7],inactive
same,outcome,[8],inactive
same,outcome,[9],inactive
same,outcome,[10],inactive
same,outcome,[11],inactive
same,outcome,[12],inactive
same,outcome,[13],inactive
same,outcome,[14],inactive
same,outcome,[15],inactive
same,outcome,[16],inactive
same,outcome,[17],inactive
same,outcome,[18],inactive
same,outcome,[19],inactive
same,outcome,[20],inactive
same,outcome,[21],inactive
same,outcome,[22],inactive
same,outcome,[23],inactive
same,outcome,[24],inactive
same,outcome,[25],inactive
